Screening data: PubChem, National Center for Advancing Translational Sciences (NCATS)
B2AR arrestin: qHTS assay of beta-arrestin-biased ligands of beta2-adrenergic receptor | beta-arrestin recruitment to beta2AR, cell-based reporter | Potency, µM (titrated, usually from 46.1 µM), usual class: activators | 330,000 tested, 0.02% active | AID 492947, 2010; note: nearly all actives have a fitted effect of over 65% in size
Target sequence (P07550 whole entry, looked up): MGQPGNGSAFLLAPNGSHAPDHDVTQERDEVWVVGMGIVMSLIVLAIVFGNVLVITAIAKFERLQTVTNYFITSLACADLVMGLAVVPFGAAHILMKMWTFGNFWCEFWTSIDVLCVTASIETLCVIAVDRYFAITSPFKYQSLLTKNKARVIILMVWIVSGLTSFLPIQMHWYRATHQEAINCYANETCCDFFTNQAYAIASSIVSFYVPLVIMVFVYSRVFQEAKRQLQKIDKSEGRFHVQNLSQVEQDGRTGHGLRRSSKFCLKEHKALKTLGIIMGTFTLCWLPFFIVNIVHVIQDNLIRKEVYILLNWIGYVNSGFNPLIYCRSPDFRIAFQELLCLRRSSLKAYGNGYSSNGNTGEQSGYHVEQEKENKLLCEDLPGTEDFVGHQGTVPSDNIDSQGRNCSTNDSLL
GAA inh: qHTS Assay for Inhibitors of Human alpha-Glucosidase as a Potential Chaperone Treatment of Pompe Disease. purified human GAA, 4-MU-alpha-glucoside fluorescence. Potency, µM (top dose mostly 76.9 µM), most hits filed as inhibitors. 200,000 tested, 0.005% active. AID 1466, 2008
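Activity normalized between no-enzyme (basal) and enzyme-only wells. Conditions: 4 nM human enzyme, 400 uM fluorogenic substrate, citrate/phosphate pH 5.0 with Tween-20, 20 min room temperature, compounds up to 77 uM.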
GAA spleen mod: qHTS Assay for Inhibitors and Activators of Human alpha-Glucosidase From Spleen Homogenate; human spleen homogenate, 4-MU-alpha-glucoside fluorescence; Potency, µM (titrated, usually from 79.9 µM), actives largely listed as inhibitors; AID 2112, 2009; 240,000 tested, 0.006% active; Lysosomal alpha-glucosidase (Homo sapiens), P10253
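Enzyme source: human spleen homogenate, 1 ug/well. Buffer 50 mM citric acid/K phosphate pH 5.0, 0.01% Tween-20. 4-MU-alpha-glucoside 1 mM; 37 C x 40 min; NaOH/glycine stop; fluorescence.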
GAA glycogen: qHTS Assay for Inhibitors and Activators of Human alpha-Glucosidase Cleavage of Glycogen. 300,000 tested, 0.38% active. Potency, µM (titrated, usually from 76.4 µM), hits mostly inhibitors. recombinant GAA, glycogen substrate, Amplex Red glucose oxidase fluorescence;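 note: the screen sought inhibitors and activators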
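Recombinant enzyme (4 nM final) with compounds titrated up to 77 uM and bovine liver glycogen (30 ug) in citrate pH 5.0, 0.01% Tween-20, 37 C 40 min. Released glucose detected by Amplex Red/glucose oxidase (Ex 573/Em 610); AC50 from Hill fits.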
Coupling enz: qHTS Assay for Inhibitors of Fructose-1,6-bisphosphate Aldolase from Giardia Lamblia: Coupling assay counterscreen; 290,000 tested, 0.67% active; coupling enzyme system counterscreen, AmpLite Red fluorescence; activity change, negative = inhibition, % at 58.2 µM, hits read low; in the data active = activity change below about -30%
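Fluorescence at 525 nm excitation and 598 nm emission measured inhibition of the coupled detection system without aldolase. Compounds (at 57.5 uM final) were preincubated 10 min at room temperature with coupling enzyme reagent before a 20 min substrate/AmpLite Red step.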
Large screens that a line does not name were inactive; ! = not active in a repeat. Only some compounds are listed: those with a hit (about 0.85% of all), similar ones and a draw of the others. Unless noted, calls come from the whole dose curve; as a rule, active = well fitted curve in the direction sought with a large enough effect; inconclusive = small, poorly fitted or top-dose-only effect, or another doubt; inactive = no such curve, though single readings can be large; an effect the other way counts as inactive or inconclusive.

COc1ccc(C(=O)Nc2cc(OC)c(NC(=O)c3ccco3)cc2OC)cc1	Coupling enz -35
CC(C)(C)n1nnnc1C(c1cccnc1)N1CCOCC1 (configuration not stated)	none
O=C1OC(C2=CCCCC2)=NC12CC2	none (no result: B2AR arrestin, GAA inh, GAA glycogen)
CC(=O)N=Cc1c(C)c(C#N)c(=O)n(C)c1O	Coupling enz -51
CNc1ccc(Br)cc(C(=O)/C=C/c2cccc(Cl)c2Cl)c1=O	none
COc1ccc2c(c1)OC1(O)COc3cc(OC)c(OC)cc3C1=C2 (configuration not stated)	none (no result: B2AR arrestin, GAA inh, GAA glycogen)
COc1cc(C2c3sc(=O)[nH]c3SC3C(=O)N(c4ccc(C)cc4)C(=O)C32)ccc1O (configuration not stated)	GAA glycogen 11.2µM
Cc1cccc(NNC(=O)C2CCC2)c1	GAA glycogen 7.9µM (no result: GAA inh)
Cc1ccc(Cn2cc(CCC(=O)NC3CCCCC3)c3ccccc32)cc1	none (no result: B2AR arrestin, GAA inh, GAA spleen mod, Coupling enz)
CCOc1cc(N2CCOCC2)c(OCC)cc1NS(=O)(=O)c1ccc(Cl)s1	Coupling enz -45
COc1ccc(S(=O)(=O)/N=C2\C=C(Nc3ccc(O)cc3)C(=O)c3ccccc32)cc1	Coupling enz -32 (no result: GAA inh, GAA spleen mod)
COc1ccc(NC(=O)c2ccco2)cc1N	Coupling enz -41
Cc1ccc(SCC(=O)OCC(=O)N(CCC#N)c2ccccc2)cc1	none (no result: GAA inh, GAA spleen mod, GAA glycogen, Coupling enz)
Nc1nc(N2CCN(c3ccccc3)CC2)n[nH]1	GAA glycogen 10µM
CCOC(=O)CSc1nc2sc3c(c2c(=O)n1Cc1ccccc1)CCC(C(C)(C)C)C3 (configuration not stated)	none (no result: B2AR arrestin, GAA inh, GAA spleen mod, Coupling enz)
COc1ccc(NC(=S)N2CCCC(c3nc4ccc(C)cc4[nH]3)C2)c(OC)c1 (configuration not stated)	GAA glycogen 15.7µM
Cc1ccc(NCc2ccc(C)s2)cc1	none (no result: GAA inh, GAA spleen mod, GAA glycogen)
O=C1C=CC(=O)C(C2=C3C(=O)N(CCc4ccccc4)CC(=O)N3CCC2)=C1	Coupling enz -55.0
CC(C)OC(C)C	none (no result: B2AR arrestin, GAA inh, GAA glycogen)
Brc1ccc(-c2cn3c(n2)CCc2ccc4cccnc4c2-3)cc1	Coupling enz -31
CSc1nn(Cc2ccc(Br)cc2)c(N(C(C)=O)C(C)=O)c1S(=O)(=O)c1ccccc1	none (no result: B2AR arrestin, GAA inh, GAA spleen mod, Coupling enz)
Oc1ccccc1Nc1nc(NCC2CCCO2)c2ccccc2n1 (configuration not stated)	GAA inh inconclusive, GAA glycogen 8.84µM
O=C1C=C[C@@H](O)[C@H]2[C@@H]3C(=O)N(C4CCCCC4)C(=O)[C@@H]3CC[C@H]12	none (no result: B2AR arrestin, GAA inh, GAA glycogen)
CCN1CCN(C(=O)NC(C(=O)NC2C(=O)N3C(C(=O)O)=C(CSc4nnnn4C)CSC23)c2ccc(O)cc2)C(=O)C1=O (configuration not stated)	none (no result: B2AR arrestin, GAA inh, GAA glycogen)
CC(C)Oc1ccc(/C=N/NC(N)=S)cc1	B2AR arrestin 16µM, GAA inh inconclusive
Nc1cc(N)c(OCC(F)(F)F)cc1OCC(F)(F)F	Coupling enz -49.8
Cc1ccc(NC(=O)c2nc(S(C)(=O)=O)ncc2N(Cc2ccco2)Cc2ccco2)cc1	none (no result: B2AR arrestin, GAA inh, GAA spleen mod, Coupling enz)
O=c1c2c3c(sc2n(Cc2cc(=O)n4ccccc4n2)c(=O)n1-c1ccc(Cl)cc1)CCC3	none (no result: B2AR arrestin, GAA inh, GAA spleen mod, Coupling enz)
CCCCCCC#CC1C=CC(OC(C)=O)C(COC(C)=O)O1 (configuration not stated)	none (no result: B2AR arrestin, GAA inh, GAA glycogen)
CCC(=O)N(C1=C(NC)C(=O)c2ccccc2C1=O)C(C)C	Coupling enz -41.1
CC(=O)Oc1ccccc1N(C(C)=O)S(=O)(=O)c1ccc2ccccc2c1	none
O=C(Nc1ccc2c(c1)nc1n2CCN(C2CCCCC2)C1)NC1CCCCC1	Coupling enz -32
Cc1c(N=Cc2cccnc2)c(=O)n(-c2ccccc2)n1C	GAA glycogen inconclusive
CN1C=CC2=C(C#N)C(N)C(C#N)(C#N)[C@H](c3ccccc3)[C@H]2C1 (some centres not stated)	GAA inh inconclusive, GAA glycogen inconclusive, Coupling enz -30
Cc1ccsc1/C=N/Nc1nc2ccccc2[nH]1	GAA glycogen 6.3µM
CC1CCCN(S(=O)(=O)c2cccc(C(=O)OCC(=O)N(C)Cc3c(F)cccc3Cl)c2)C1 (configuration not stated)	none (no result: GAA inh, GAA spleen mod, GAA glycogen, Coupling enz)
NC(=S)NNc1cccc2cccnc12	Coupling enz -36.4
Cc1ccc([N+](=O)[O-])cc1N=Nc1c(-c2ccc([N+](=O)[O-])cc2)[nH]n(C(N)=S)c1=O	B2AR arrestin 0.71µM
COc1ccccc1C(=O)Nc1c[nH]c(=O)[nH]c1=O	none (no result: GAA inh, GAA spleen mod)
Cc1cc(C)nc(-n2nc(C)cc2NC(=O)CN2CCCC2)n1	B2AR arrestin inconclusive
Cc1[nH]c2ccccc2c1C(O)c1ccncc1 (configuration not stated)	none
CN(C)c1nc(N)nc(/C(C#N)=C/C2CC3C=CC2C3)n1 (configuration not stated)	Coupling enz -33
O=C1C=CC2=C3c4cc(O)c(O)cc4CC3(O)COC2=C1O (configuration not stated)	Coupling enz -38! (no result: B2AR arrestin, GAA inh, GAA glycogen)
CCOC(=O)c1cnc2ccc(Cl)cc2c1NCCN(C)C	GAA glycogen inconclusive, Coupling enz -56.8
CN(C)c1cc(N/N=C\c2ccccc2)nc(N(C)C)n1	Coupling enz -39
Cc1c(/C=N/Nc2nc3ccccc3[nH]2)c2ccccc2n1C	GAA glycogen inconclusive (no result: GAA inh)
Cc1[nH]c2ccccc2c1/C=N/NS(=O)(=O)c1ccccc1	GAA glycogen inconclusive
CC(=O)N1CCN(c2ccc(NCc3cccs3)cc2)CC1	GAA glycogen 39.8µM
CC(=O)c1ccc(C2C=CC(Oc3ccc(F)cc3C)C(CO)O2)cc1 (configuration not stated)	none (no result: B2AR arrestin, GAA inh, GAA glycogen)
CCOc1cc(N2CCOCC2)c(OCC)cc1NC(=O)c1cc(S(=O)(=O)N2CCOCC2)ccc1Cl	none (no result: GAA inh, GAA spleen mod, GAA glycogen, Coupling enz)
Nc1ccc(NC(=O)NC2CCCCC2)cc1	GAA glycogen 17.8µM
Cc1c(N=Cc2ccco2)c(=O)n(-c2ccccc2)n1C	GAA glycogen 10µM
N#CC1(C#N)C(C(N)=O)C1c1ccccc1 (configuration not stated)	none
CCNC(=S)Nc1cc(OCC)c(N2CCOCC2)cc1OCC	none
CCc1ccc(N2CCN(C(=O)c3ccc4c(c3)OCO4)CC2)cc1	none (no result: GAA inh, GAA spleen mod)
O=C1CSC(=S)N1/N=C/c1ccc(O)c(O)c1O	GAA glycogen inconclusive, Coupling enz -59.1 (no result: GAA inh)
C=CCc1cccc(C2C(C)CCC3C(=O)N4C(Cc5c([nH]c6ccccc56)C4c4cc(OC)c(OC)c(OC)c4)C(=O)N32)c1 (configuration not stated)	none (no result: B2AR arrestin, GAA inh, GAA glycogen)
